# Experimental data as given in PMC7862700, “An all-to-all approach to the identification of sequence-specific readers for epigenetic DNA modifications on cytosine”.
# Experiments:
# Assay in all cases: DAPPL (digital affinity profiling via proximity ligation, sequencing); 10 mM Tris-HCl pH 7.5, 50 mM NaCl, 1 mM DTT, 4% glycerol, room temperature, 30 min; GST-TFs on glutathione beads, 16-mer random dsDNA library, 0.1% formaldehyde crosslink after washing; high values mean tight binding
# Conditions in all cases: protein: recombinant; tags: N-terminal GST; dsDNA, one strand shown
# ETV2 = target: T1, ETV2 (Homo sapiens, UniProt O00321 1-342)
# T1 sequence: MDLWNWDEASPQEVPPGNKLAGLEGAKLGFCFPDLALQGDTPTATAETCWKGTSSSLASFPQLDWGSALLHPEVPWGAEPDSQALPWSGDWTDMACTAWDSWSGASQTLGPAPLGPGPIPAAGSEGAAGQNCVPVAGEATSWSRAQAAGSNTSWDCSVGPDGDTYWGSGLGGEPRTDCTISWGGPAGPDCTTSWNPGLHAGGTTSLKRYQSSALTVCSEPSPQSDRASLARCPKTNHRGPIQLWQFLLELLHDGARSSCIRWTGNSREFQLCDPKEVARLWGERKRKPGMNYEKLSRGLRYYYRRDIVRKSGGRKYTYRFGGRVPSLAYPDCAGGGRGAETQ
# Summary of the method: (§1)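 Human transcription factors fused to GST were expressed in yeast, captured on glutathione beads, given DNA barcodes and pooled with a GST-only negative control. Pools were incubated with 200 nmole of a 16-mer random double-stranded DNA library in Tris/NaCl/DTT/glycerol buffer at room temperature for 30 min. They were then washed, crosslinked with 0.1% formaldehyde, proximity-ligated (BsaI/T4 ligase, 1 h, 37 °C), PCR-amplified and sequenced on an Illumina NextSeq500. Binding signal is each 6-mer's read frequency for a factor divided by its frequency for the GST control.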
# ELF3 = target: T2, ELF3 (Homo sapiens, UniProt P78545 1-371)
# T2 sequence: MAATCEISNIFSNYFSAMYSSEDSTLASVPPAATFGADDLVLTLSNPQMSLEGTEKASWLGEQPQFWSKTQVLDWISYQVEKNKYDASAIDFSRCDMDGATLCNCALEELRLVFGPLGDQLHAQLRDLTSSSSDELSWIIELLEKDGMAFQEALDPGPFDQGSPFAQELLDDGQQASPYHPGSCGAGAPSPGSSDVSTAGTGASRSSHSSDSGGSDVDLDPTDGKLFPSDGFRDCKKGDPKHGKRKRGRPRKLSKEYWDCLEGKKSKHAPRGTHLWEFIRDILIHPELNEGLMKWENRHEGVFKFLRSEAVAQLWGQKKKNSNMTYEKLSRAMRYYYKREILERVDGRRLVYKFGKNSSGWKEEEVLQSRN
# Summary of the method: as §1
# ETV1 = ETV1 (Homo sapiens, UniProt P50549 1-477)
# ETV1, sequence (P50549 whole entry): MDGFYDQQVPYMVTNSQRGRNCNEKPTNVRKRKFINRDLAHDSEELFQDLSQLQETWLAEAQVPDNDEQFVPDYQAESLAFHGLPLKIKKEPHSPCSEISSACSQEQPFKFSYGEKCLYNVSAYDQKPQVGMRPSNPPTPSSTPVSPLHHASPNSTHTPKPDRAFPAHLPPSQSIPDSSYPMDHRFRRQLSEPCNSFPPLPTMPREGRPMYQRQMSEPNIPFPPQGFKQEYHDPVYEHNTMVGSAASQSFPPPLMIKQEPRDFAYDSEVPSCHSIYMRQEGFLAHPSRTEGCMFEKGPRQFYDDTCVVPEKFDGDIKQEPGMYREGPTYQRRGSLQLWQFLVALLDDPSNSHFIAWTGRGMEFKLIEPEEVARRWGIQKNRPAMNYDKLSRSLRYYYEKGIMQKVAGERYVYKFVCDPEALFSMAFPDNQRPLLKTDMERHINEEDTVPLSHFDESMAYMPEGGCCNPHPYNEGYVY
# Summary of the method: as §1
# ERF = target: T3, ERF (Homo sapiens, UniProt P50548 1-548)
# T3 sequence: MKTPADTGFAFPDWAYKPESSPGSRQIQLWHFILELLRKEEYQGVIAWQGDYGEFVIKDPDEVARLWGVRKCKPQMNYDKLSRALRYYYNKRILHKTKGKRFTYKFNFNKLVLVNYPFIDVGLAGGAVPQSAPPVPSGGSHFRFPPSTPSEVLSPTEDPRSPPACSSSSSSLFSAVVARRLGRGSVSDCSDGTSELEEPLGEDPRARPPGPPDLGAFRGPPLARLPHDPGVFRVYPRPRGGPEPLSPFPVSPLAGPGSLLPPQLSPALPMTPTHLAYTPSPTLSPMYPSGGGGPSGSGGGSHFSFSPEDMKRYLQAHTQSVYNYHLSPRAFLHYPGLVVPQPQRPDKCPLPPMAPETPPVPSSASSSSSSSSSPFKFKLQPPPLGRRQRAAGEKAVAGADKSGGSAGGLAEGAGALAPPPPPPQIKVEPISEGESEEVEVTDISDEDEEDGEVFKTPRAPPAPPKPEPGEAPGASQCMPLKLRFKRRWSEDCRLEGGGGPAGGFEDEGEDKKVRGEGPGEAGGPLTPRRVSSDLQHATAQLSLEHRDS
# Summary of the method: as §1
# ETV3L = target: T4, ETV3L (Homo sapiens, UniProt Q6ZN32 1-361)
# T4 sequence: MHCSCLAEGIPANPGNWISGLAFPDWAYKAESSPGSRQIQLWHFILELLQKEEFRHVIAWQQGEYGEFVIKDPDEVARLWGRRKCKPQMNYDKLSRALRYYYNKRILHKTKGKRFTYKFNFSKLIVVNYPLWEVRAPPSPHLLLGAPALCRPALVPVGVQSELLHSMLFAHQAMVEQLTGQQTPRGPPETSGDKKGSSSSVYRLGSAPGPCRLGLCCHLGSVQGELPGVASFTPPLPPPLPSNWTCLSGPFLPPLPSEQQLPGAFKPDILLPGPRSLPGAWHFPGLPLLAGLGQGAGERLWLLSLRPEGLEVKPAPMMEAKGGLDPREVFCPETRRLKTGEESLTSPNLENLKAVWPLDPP
# Summary of the method: as §1
# ETS2 = target: T5, ETS2 (Homo sapiens, UniProt P15036 1-469)
# T5 sequence: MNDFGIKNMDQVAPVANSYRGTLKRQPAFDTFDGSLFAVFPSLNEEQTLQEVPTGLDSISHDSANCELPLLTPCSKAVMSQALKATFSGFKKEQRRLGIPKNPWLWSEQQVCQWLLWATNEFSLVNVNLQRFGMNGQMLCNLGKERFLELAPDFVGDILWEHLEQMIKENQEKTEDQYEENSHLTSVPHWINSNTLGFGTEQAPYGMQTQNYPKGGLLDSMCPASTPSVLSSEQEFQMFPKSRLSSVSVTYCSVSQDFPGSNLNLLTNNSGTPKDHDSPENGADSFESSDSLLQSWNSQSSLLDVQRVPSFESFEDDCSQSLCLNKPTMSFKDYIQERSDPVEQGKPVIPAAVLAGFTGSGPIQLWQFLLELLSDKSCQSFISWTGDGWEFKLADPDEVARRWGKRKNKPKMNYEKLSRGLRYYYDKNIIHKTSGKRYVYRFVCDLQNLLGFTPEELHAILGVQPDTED
# Summary of the method: as §1
# SPDEF = target: T6, SPDEF (Homo sapiens, UniProt O95238 1-335)
# T6 sequence: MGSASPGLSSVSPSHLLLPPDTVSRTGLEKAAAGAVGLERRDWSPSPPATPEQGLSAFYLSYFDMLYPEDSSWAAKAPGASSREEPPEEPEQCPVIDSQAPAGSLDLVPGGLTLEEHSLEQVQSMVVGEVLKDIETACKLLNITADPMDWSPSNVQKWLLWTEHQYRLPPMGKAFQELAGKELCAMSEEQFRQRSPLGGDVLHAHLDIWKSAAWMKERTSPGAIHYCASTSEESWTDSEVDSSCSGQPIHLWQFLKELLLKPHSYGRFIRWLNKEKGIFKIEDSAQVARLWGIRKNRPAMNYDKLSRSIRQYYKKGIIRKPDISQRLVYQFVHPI
# Summary of the method: as §1
# ETV7 = target: T7, ETV7 (Homo sapiens, UniProt Q9Y603 1-341)
# T7 sequence: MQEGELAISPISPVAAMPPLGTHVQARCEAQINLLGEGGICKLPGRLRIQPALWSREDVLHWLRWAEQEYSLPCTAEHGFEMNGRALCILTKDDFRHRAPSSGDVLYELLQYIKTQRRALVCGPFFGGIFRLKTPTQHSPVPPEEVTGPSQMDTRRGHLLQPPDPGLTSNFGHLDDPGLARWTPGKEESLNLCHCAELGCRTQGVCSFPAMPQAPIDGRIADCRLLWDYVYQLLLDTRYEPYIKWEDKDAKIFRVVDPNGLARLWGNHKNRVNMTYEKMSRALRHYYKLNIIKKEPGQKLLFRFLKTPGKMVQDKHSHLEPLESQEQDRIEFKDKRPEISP
# Summary of the method: as §1
# ETV3 = target: T8, ETV3 (Homo sapiens, UniProt P41162-2 1-143)
# T8 sequence: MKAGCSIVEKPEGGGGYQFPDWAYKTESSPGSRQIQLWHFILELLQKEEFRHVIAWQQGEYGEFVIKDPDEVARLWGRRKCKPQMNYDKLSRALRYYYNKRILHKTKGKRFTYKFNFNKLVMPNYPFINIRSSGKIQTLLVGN
# Summary of the method: as §1
# ETV6 = ETV6 (Homo sapiens, UniProt P41212 1-452)
# ETV6, sequence (P41212 whole entry): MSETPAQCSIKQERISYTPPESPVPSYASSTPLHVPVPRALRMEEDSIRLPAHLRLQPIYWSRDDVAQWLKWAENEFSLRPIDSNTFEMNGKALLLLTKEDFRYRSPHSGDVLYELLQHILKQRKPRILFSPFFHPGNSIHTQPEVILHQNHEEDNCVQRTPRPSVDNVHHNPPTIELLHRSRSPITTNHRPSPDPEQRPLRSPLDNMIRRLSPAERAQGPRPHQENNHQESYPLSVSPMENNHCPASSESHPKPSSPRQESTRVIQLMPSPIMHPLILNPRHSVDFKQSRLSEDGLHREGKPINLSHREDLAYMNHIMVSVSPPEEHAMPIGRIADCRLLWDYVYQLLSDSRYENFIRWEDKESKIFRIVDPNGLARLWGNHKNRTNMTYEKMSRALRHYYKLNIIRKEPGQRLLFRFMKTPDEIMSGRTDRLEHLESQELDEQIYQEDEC
# Summary of the method: as §1
sequence,measurement,setting,value
GTGCAT,binding signal,ETV2,"1.02 fold enrichment (6-mer frequency, TF over GST control)"
same,binding signal,ELF3,"1.03 fold enrichment (6-mer frequency, TF over GST control)"
same,binding signal,ETV1,"1.05 fold enrichment (6-mer frequency, TF over GST control)"
same,binding signal,ERF,"1.18 fold enrichment (6-mer frequency, TF over GST control)"
same,binding signal,ETV3L,"1.04 fold enrichment (6-mer frequency, TF over GST control)"
same,binding signal,ETS2,"1.1 fold enrichment (6-mer frequency, TF over GST control)"
same,binding signal,SPDEF,"1.17 fold enrichment (6-mer frequency, TF over GST control)"
same,binding signal,ETV7,"1.12 fold enrichment (6-mer frequency, TF over GST control)"
same,binding signal,ETV3,"1 fold enrichment (6-mer frequency, TF over GST control)"
same,binding signal,ETV6,"1.14 fold enrichment (6-mer frequency, TF over GST control)"
